Test results published in ChEMBL document CHEMBL3988442, “University of Dundee, Small-Polar-MMV Screening Library” (2021).
About 950 (1.4%) of roughly 69,000 compounds showed an effect of 50% or more. This is one part of a sample in which strong results are shown more often than they occur.

These molecules were tested on Mycobacterium tuberculosis (assay: Cornell M. t heat shock assay; note: in the data most compounds retested in dose-response had high values).
Type: functional, organism-based
Parameters: dose or concentration left out as unconfirmed

Row | Compound | Percent Effect [%]
1 | Cc1cc(C(=O)NCc2ccco2)nn1C | 12.62
2 | CN(CCCc1cc(-c2ccc(F)cc2)n(C)n1)CC(=O)NC(N)=O | 24.77
3 | COc1ccccc1CCN(C)Cc1nc(N)nc(N(C)C)n1 | 10.83
4 | Cn1cc(C[C@H]2[C@H](O)CCN2CC2CCOCC2)cn1.O=C(O)C(F)(F)F | 6.354
5 | COc1cc(Oc2ncccc2C(F)(F)F)ccc1CN1CCCC1 | 53
6 | COc1cccc2sc(N3CCN(C(=O)c4cc(C)on4)CC3)nc12 | 101.6
7 | Fc1ccc2[nH]c(C3CCCN3CCc3ccccn3)nc2c1 (stereo not given) | 61.35
8 | Cc1cccc(C(=O)N2CCC[C@]3(C[C@@H](OCC4CC4)CO3)C2)n1.O=C(O)C(F)(F)F | 5.615
9 | CC(C)c1noc(CS(=O)(=O)CC(=O)NCc2ccccc2)n1 | 49.68
10 | Cc1ccc(CN2CCn3c(COc4cccnc4)cnc3C2C)o1.O=C(O)C(F)(F)F.O=C(O)C(F)(F)F (stereo not given) | 17.82
11 | Cc1cc2n(n1)CCN(c1nc(N(C)C)nc3c1CCNC3)C2 | 7.698
12 | Cn1c(CNCC2CCCN2c2cccnn2)nc2ccccc21 (stereo not given) | 3.675
13 | COc1ccccc1Cc1cncc(N2CC(C(=O)O)C2)n1.Cl | 2.257
14 | COc1ccc(-c2nnc(CNCCn3cccn3)o2)cc1 | -11.96
15 | CN(C)c1ccnc(C2CCCN2)n1.Cl (stereo not given) | -9.101
16 | CN1[C@H]2CC[C@@H]1CN(c1nc(-c3ccncc3)nc3c1cnn3C)CC2 | -0.0303
17 | O=C(O)C(F)(F)F.O=C(c1cccnc1)N1CCc2ncnc(C3CCOC3)c2CC1 (stereo not given) | 8.544
18 | COCC1c2nnn(CC3CC3)c2CCN1C(=O)c1cc(C)[nH]c1C (stereo not given) | 70.57
19 | CSc1ccc(CNC2CCN(CCc3ccncc3)CC2)cc1 | 5.943
20 | NC[C@H]1CC[C@H](C(NC(=O)c2ccccn2)c2ccccn2)CC1 (stereo not given in full) | 11.19
21 | CC(C)c1nn(C)cc1CNC1CCOc2ccccc21.Cl (stereo not given) | -5.42
22 | Cc1nc(C)n(CC2CCCN(c3ncnc4ccsc34)C2)n1 (stereo not given) | 56.12
23 | CCc1cc(NCCCNS(C)(=O)=O)nc(-c2ccccn2)n1 | 56.84
24 | Cc1cnc(Nc2nccnc2C2CCN(C)CC2)s1 | 16.42

Row | Compound | Percent Effect [%]
25 | CN(C)C(=O)N1C[C@@H]2CC[C@H](C1)N(Cc1nnc(C3CC3)o1)C2 | 104.3
26 | CCN1C[C@H]2[C@@H](C1)N(S(=O)(=O)c1ccccc1)CC[C@H]2OC.O=C(O)C(F)(F)F | 4.433
27 | Cc1cc(O)c(OCC(=O)/N=c2\[nH]c(C)c(C)s2)cn1 | 14.69
28 | Cc1cccc(N2CCOCC3(C2)CN(c2ccoc2)C(=O)CO3)n1.O=C(O)C(F)(F)F (stereo not given) | 36.14
29 | Cl.Cl.Cn1cc(C(=O)NCc2cncc3c2CCNC3)cn1 | -18.1
30 | CCCn1cnnc1CNC(=O)C1COc2ccc(OC)cc2C1 (stereo not given) | -18.38
31 | O=C(C1CCCO1)N1CCC2(CC1)COCCN(Cc1cccnc1)C2.O=C(O)C(F)(F)F.O=C(O)C(F)(F)F (stereo not given) | -5.406
32 | Cc1nc(NC2CC2)c2c(n1)c(C)nn2C | -10.52
33 | CC(c1cn2ccsc2n1)N1Cc2ncccc2C1=O (stereo not given) | -27.43
34 | O=C(c1nc(COc2ccc3c(c2)OCO3)no1)N1CCCC1 | 24.96
35 | Cn1cc(-c2nc(CN3CCN(CCO)CC3)cs2)cn1 | 7.212
36 | COCC(=O)N1CCCCC1c1ccnc(Nc2ncc(C)s2)n1 (stereo not given) | -16.88
37 | Cl.Fc1ccc(Cc2cnc(C3CCCN3)cn2)cc1 (stereo not given) | -27.64
38 | COCCN1CC2(CCOCC2)c2cc(NC(=O)C3CC=CC3)ccc21.O=C(O)C(F)(F)F | 100.7
39 | CCC1(CC)Cc2ccccc2-c2nc(NCCO)[nH]c(=O)c21 | -12.78
40 | CCc1ncnc2c1CCN(CC(=O)N(C)C)CC2.O=C(O)C(F)(F)F | -2.001
41 | Cc1cccc(NC(=O)C2(n3cnnn3)CCCCC2)n1 | -23.83
42 | COCCN1C[C@H]2CC[C@@H]1CN(Cc1nc3ccccc3n1C)C2 | 78.75
43 | CCOCc1cnc2n1CCN(C(=O)C1=CCCC1)C2C (stereo not given) | -7.076
44 | Cc1nc(Cc2ccc(F)cc2)cc(C2COCCN2)n1.Cl (stereo not given) | 12.05
45 | CN(C)C(=O)[C@H]1C[C@@H]2CCN(C3CCOCC3)C[C@@H]2O1.O=C(O)C(F)(F)F | 2.005
46 | Cn1cccc1CNCC1CCCn2cc(C(C)(C)C)nc21 (stereo not given) | 1.286
47 | COCCCN(CCOC)Cc1nc2c(cnn2C)c(=O)[nH]1 | 18.48
48 | CCn1cc2c(n1)C(COC)CN(C(=O)c1ccccn1)C2 (stereo not given) | -31.72

Row | Compound | Percent Effect [%]
49 | COc1cccc(OCCNCc2ccccc2)c1.O=C(O)C(=O)O | -6.728
50 | Cc1ccc(CN2CC3(CCN(C(=O)c4cccnc4)C3)C2)o1.O=C(O)C(F)(F)F.O=C(O)C(F)(F)F | 25.41
51 | O=C(CN1CC(c2nc(-c3ccco3)no2)C1)NCCc1ccccc1.O=C(O)C(=O)O | -7.325
52 | COc1ccc(-c2nnc(SC(C)C(=O)NCC(C)C)[nH]2)c(OC)c1 (stereo not given) | 21.58
53 | CCn1ncnc1CN(C/C=C/c1ccccc1)CCOC | -13.31
54 | COc1cc(CNCc2ccnc(N3CCCC3)c2)cc(OC)c1.Cl | 5.029
55 | COCCCNC(=O)CN(C)C(=O)c1ccccc1O | -10.97
56 | COCC1CN(c2ccncn2)Cc2cnn(CC3CCCC3)c21.O=C(O)C(F)(F)F.O=C(O)C(F)(F)F (stereo not given) | 3.159
57 | Cn1cnc2c1CCN(Cc1csc(-c3ccccc3F)n1)C2 | 47.56
58 | CCC(C)Oc1ccc(CNCCNS(C)(=O)=O)cc1Cl (stereo not given) | 14.23
59 | CNc1cc(C)nc(C2CCN(CCO)CC2)n1 | -3.64
60 | COCCN1C2(CCN(CC3CC3)C2)c2ccccc2S1(=O)=O.O=C(O)C(F)(F)F (stereo not given) | 3.018
61 | COc1ccccc1C(C)N(C)Cc1nc2c(cnn2C)c(=O)[nH]1 (stereo not given) | 82.45
62 | CCC(NC(=O)Nc1ccc(OC)c(C)c1)c1ccncc1 (stereo not given) | 91.94
63 | Cc1nc(NC2CCCC2)cc(C2CCN2C(=O)c2ccccn2)n1 (stereo not given) | -9.873
64 | Cc1cnn(CC(C)NCc2ccc(OCc3nccn3C)cc2)c1 (stereo not given) | -7.408
65 | Cc1noc(C2CCN(C(=O)CCNc3ncccn3)CC2)n1 | 13.08
66 | CC(C)n1c(C2CCCN(CC(=O)NC3CC3)C2)nc2ccccc21 (stereo not given) | -32.24
67 | Cc1cc(NCCNc2ncccc2C)n2nc(C)cc2n1 | 16.17
68 | Cn1ncc2c(NCCn3cccc3)nc(C3CCCC3)nc21 | -24.81
69 | CCCS(=O)(=O)N1C[C@@H](Oc2ncccc2F)[C@H]2OCCC[C@H]21.O=C(O)C(F)(F)F | -14.35
70 | Cc1nc(C(Cc2ccsc2)NC(=O)CCN2CCOCC2)sc1C (stereo not given) | 3.097
71 | CN1CCOCC12CCN(C(=O)C1CCC1)CC2.O=C(O)C(F)(F)F | 6.181
72 | O=C(N[C@@H]1CN(CC2CC2)[C@@H]2CCCO[C@@H]21)c1cscn1.O=C(O)C(F)(F)F | 21.59

Row | Compound | Percent Effect [%]
73 | CN(Cc1cncnc1)[C@H]1CN(C(=O)c2ccco2)[C@@H]2CCCO[C@@H]21 | -2.729
74 | Cc1ccccc1CN1CCCC1c1cccc(Nc2nccs2)n1 (stereo not given) | 106.1
75 | CN(CCc1ccccn1)C(=O)c1cnn(-c2ccccc2F)c1N | 25.3
76 | CC[C@H]1CN2CC[C@H]1C[C@@H]2CNCc1ccc(OC)cc1 | -7.267
77 | O=C(CS(=O)(=O)c1ncccc1Cl)NC1CCCc2ccccc21 (stereo not given) | 57.06
78 | CC(C)c1nnc2n1CC(CNCc1ccncc1)CC2 (stereo not given) | 107
79 | CC(C)c1nc2c(n1C)CCN(Cc1nc(-c3ccsc3)no1)C2 | 103.5
80 | Cc1cc(N(C)Cc2c(C)noc2C)n2nc(C)c(C)c2n1 | -31.35
81 | Cc1nc(C(=O)NCc2ccccn2)cc(C2CCCN2)n1 (stereo not given) | 45.77
82 | COCC(=O)N1CCN(Cn2nc(C)c(Br)c2C)CC1 | -1.426
83 | C1CC(CN2C[C@H]3CC[C@@H]2CN(Cc2noc(C4CCCC4)n2)C3)C1 | 69.475
84 | Cc1nc[nH]c1CN1C[C@@H]2CC[C@H](C1)N(C(=O)CCn1cncn1)C2 | 2.899
85 | CN1CCCCC1c1ncc2c(n1)CCN(CCCc1ccccc1)C2 (stereo not given) | 101.2
86 | O=C(O)C(F)(F)F.O=S(=O)(C1CC1)N1CCCn2cnc(COc3cccnc3)c2C1 | 9.967
87 | c1ccc(Cn2ccnc2CNC2CCCOc3ccccc32)cc1 (stereo not given) | 104.4
88 | Cc1ccc(N2CC[C@@H]3[C@@H]2CCN3C(=O)Cc2ccsc2)nn1.O=C(O)C(F)(F)F | 8.036
89 | Cc1cc(N2CCN(C(=O)[C@@H]3C[C@@H]4C=C[C@H]3C4)CC2)cc(C)n1 | -20.18
90 | Cl.O=C(NC1CCCC1)c1ccc(C2CCCNC2)nc1 (stereo not given) | -7.361
91 | CNc1cncc(C2CCCN2Cc2ccn(C)n2)n1 (stereo not given) | -19.6
92 | Cc1ccc(CNCc2nccn2C)c(OCC2CC2)c1 | 39.25
93 | CN(C)C(=O)[C@@]12CCO[C@@H]1CCN(Cc1ccc3c(c1)OCO3)C2.O=C(O)C(F)(F)F | 4.753
94 | CCN(CC)C(=O)Cn1ccc2cc(NC(=O)C3CC3)ccc21 | 25.7
95 | CN(C)CCOCc1nnc2n1CCN(CC1CC1)CC2.O=C(O)C(F)(F)F.O=C(O)C(F)(F)F | -19.96
